The values below come from the supplement of paper PMC10849652.

About 7,900 targets were measured; listed, in parts, are those with a hit and a random draw of the rest. About 0.6% of all pairs of compound and target were hits. Values without a mark were called inactive.

Sequence of UniProt P62072 (P62072 whole entry, looked up): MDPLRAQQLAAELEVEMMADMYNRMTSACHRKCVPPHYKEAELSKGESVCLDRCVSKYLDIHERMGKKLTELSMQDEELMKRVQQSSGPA
Sequence of UniProt P40763 (P40763 whole entry, looked up): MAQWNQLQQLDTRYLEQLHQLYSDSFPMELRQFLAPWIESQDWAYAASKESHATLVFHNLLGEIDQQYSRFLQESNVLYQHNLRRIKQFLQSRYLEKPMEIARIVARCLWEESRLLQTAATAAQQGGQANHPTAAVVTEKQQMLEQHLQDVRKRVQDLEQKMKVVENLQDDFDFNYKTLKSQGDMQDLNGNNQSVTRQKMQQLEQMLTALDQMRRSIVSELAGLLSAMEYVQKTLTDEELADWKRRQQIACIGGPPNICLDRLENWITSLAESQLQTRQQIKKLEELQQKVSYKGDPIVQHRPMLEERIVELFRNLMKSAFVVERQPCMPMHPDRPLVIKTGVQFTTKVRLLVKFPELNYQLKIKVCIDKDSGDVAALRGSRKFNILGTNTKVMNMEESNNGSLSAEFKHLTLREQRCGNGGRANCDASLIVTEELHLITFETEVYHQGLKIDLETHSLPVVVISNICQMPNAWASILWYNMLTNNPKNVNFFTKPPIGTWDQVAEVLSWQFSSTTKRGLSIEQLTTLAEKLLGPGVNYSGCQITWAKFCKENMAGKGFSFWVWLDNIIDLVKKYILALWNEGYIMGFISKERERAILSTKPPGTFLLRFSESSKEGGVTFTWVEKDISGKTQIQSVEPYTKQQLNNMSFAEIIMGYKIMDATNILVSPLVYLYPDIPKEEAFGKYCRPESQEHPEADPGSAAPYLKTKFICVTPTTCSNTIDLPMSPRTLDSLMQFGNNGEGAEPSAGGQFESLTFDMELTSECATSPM
Sequence of UniProt Q8TCT7 (Q8TCT7 whole entry, looked up): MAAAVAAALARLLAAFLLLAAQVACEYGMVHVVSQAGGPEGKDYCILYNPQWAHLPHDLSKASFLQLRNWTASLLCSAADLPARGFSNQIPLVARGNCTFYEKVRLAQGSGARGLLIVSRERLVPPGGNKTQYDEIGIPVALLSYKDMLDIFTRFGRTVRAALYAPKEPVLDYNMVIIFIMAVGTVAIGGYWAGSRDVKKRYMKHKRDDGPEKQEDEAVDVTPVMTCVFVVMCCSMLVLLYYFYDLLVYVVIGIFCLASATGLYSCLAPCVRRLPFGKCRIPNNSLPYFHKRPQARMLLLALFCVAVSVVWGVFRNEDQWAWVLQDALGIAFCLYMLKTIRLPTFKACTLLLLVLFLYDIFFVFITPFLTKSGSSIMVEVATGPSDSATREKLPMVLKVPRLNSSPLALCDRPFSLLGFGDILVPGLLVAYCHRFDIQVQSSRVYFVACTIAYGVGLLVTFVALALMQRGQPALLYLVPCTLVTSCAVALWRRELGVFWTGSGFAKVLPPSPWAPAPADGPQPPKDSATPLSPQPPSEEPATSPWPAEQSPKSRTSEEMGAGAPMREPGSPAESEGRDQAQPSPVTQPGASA
Sequence of UniProt P84103 (P84103 whole entry, looked up): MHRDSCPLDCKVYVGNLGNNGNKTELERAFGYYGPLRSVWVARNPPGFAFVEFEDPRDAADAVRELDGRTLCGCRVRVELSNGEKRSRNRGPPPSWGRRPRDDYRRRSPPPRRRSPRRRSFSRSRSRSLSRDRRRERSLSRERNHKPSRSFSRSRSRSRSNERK
Sequence of UniProt Q9UHB9 (Q9UHB9 whole entry, looked up): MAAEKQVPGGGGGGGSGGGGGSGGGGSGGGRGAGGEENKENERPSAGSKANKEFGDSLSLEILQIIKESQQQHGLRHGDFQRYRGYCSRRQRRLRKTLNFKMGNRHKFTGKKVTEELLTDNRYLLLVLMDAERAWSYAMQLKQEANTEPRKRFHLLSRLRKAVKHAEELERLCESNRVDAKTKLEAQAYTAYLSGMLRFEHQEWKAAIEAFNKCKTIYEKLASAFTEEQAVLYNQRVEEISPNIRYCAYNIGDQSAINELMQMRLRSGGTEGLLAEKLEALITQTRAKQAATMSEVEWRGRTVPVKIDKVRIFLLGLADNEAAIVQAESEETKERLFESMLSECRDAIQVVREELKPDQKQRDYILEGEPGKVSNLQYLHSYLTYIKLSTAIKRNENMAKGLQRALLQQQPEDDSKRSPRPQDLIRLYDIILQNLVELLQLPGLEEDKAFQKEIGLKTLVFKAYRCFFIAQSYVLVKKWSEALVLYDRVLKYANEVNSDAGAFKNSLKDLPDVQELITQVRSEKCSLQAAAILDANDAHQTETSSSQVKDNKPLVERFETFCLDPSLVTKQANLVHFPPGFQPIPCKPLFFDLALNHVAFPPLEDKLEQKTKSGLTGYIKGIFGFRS
Sequence of UniProt Q92797 (Q92797 whole entry, looked up): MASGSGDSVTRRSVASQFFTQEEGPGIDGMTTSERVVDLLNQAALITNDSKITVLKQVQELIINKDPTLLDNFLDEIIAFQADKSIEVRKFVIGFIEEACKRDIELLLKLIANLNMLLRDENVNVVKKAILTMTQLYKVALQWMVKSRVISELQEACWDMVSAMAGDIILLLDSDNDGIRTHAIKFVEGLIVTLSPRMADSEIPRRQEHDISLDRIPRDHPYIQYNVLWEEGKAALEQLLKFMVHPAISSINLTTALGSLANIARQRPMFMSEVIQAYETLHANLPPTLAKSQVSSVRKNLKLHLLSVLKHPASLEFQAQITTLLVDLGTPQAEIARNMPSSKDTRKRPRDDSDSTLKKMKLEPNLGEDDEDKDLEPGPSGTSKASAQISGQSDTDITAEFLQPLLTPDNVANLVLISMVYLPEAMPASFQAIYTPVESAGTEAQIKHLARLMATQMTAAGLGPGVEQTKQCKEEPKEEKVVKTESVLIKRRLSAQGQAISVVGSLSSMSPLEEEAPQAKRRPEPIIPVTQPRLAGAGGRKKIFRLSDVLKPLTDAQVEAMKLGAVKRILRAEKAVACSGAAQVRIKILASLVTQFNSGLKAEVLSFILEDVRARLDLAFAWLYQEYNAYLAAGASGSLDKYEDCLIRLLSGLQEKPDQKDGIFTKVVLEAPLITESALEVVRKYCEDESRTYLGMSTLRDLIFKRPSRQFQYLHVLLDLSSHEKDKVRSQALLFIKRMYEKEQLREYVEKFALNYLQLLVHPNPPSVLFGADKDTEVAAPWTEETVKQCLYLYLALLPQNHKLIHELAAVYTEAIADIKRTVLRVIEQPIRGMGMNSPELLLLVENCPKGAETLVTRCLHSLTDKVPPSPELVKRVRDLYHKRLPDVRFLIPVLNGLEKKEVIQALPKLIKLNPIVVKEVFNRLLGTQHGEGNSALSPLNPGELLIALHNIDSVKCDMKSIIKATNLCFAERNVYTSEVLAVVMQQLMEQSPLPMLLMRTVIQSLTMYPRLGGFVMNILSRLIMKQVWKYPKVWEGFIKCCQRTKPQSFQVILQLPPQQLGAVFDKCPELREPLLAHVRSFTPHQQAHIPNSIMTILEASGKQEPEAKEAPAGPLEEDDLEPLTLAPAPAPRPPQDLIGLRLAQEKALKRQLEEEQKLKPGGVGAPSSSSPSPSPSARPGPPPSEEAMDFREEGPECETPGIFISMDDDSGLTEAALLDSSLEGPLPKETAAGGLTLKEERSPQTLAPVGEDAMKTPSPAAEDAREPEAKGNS
Sequence of UniProt P56962 (P56962 whole entry, looked up): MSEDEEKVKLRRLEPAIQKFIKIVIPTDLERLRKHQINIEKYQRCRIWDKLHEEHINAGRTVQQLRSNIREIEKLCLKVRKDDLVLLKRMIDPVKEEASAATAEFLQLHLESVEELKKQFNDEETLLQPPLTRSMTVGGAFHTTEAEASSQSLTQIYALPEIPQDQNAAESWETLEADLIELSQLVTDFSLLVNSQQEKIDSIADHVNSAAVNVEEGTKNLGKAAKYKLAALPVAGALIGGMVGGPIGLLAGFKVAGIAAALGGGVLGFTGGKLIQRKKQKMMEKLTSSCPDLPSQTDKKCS
Sequence of UniProt Q8NEW0 (Q8NEW0 whole entry, looked up): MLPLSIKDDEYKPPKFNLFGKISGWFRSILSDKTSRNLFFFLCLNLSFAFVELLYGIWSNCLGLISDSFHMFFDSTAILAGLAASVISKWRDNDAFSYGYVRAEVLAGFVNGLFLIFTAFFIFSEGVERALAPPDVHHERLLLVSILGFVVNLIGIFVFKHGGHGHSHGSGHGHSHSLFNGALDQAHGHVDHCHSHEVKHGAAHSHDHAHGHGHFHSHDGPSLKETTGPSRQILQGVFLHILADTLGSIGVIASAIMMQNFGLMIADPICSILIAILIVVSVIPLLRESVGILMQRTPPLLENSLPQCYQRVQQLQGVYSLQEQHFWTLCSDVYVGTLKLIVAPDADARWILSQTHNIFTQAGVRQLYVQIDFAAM
Sequence of UniProt P08047 (P08047 whole entry, looked up): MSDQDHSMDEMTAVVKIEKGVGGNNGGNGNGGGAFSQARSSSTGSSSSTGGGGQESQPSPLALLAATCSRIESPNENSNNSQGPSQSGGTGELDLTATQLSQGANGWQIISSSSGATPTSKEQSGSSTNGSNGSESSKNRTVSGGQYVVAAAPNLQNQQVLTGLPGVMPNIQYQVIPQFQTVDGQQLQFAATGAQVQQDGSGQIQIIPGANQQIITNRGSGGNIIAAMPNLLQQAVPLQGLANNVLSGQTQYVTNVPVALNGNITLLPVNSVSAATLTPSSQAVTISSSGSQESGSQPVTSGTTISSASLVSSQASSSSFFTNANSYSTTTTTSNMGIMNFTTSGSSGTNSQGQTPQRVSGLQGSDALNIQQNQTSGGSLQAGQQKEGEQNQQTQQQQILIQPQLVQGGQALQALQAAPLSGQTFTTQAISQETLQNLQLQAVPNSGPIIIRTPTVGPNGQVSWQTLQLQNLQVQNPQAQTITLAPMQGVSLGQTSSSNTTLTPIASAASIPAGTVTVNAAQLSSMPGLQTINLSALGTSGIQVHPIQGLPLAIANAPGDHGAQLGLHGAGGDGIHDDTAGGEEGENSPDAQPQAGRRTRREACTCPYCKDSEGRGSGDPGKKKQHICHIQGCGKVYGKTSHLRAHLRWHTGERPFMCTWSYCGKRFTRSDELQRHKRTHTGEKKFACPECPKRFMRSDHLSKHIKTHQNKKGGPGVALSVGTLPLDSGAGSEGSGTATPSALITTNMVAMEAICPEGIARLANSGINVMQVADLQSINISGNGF

Compound in this assay: FC(F)(F)c1ccc(/C=C/c2nc(COc3ccc(CCCCn4ccnn4)cc3)co2)cc1 [mubritinib]
In words: log2 fold change, soluble protein after heating vs DMSO (PISA); higher = thermal stabilisation; K562 cells, 10 uM, 30 min; active = over 0.2 and 3.5 SD of the protein, either way, in both replicates (recomputed). The essentials: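 K562 cells (2×10^6 cells/mL) were treated with 10 μM compound for 30 min, and aliquots were heated for 3 min over 48°C-58°C. Pooled aliquots were extracted in PBS with 0.5% NP-40 at 4°C, and the supernatant after 21,000xg for 90 min was measured by TMTpro 16plex LC-MS/MS with channel sums equalised. Reported thermal stability, relative to control samples and from duplicates, is a log2 fold change.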
For the target STAT5B (UniProt P51692), the log2 fold change is 0.308.

STAT3 (UniProt P40763): the log2 fold change is 0.024.

Take STAM2 (UniProt O75886): the log2 fold change is 0.019.

As to TIAL1 isoform 2 (UniProt Q01085), the log2 fold change is 0.013.

Consider SLC38A9 (UniProt Q8NBW4), for which the log2 fold change is 0.046.

STAT5A (UniProt P42229): the log2 fold change was 0.371 (active).

Turning to SNX5 (UniProt Q9Y5X3), the log2 fold change was 0.082.

For SMARCE1 (UniProt Q969G3), the log2 fold change was -0.274.

As to SRSF3 (UniProt P84103), the log2 fold change was -0.097.

Regarding SMC5 (UniProt Q8IY18), the log2 fold change is -0.004.

Regarding SNX1 (UniProt Q13596), the log2 fold change was 0.057.

For the target TARBP1 (UniProt Q13395), the log2 fold change is -0.055.

Consider STX17 (UniProt P56962), for which the log2 fold change is 0.074.

SMARCAD1 isoform 2 (UniProt Q9H4L7): the log2 fold change was 0.241.

With TIMM10 (UniProt P62072), the log2 fold change is -0.024.

For the target SPCS2 (UniProt Q15005), the log2 fold change is 0.037.

For SMAP2 (UniProt Q8WU79), the log2 fold change is 0.018.

For the target TK1 (UniProt P04183), the log2 fold change is 0.056.

As to TIMM44 (UniProt O43615), the log2 fold change is 0.001.

As for TIMM29 (UniProt Q9BSF4), the log2 fold change is 0.064.

Regarding SRI (UniProt P30626), the log2 fold change is 0.01.

SORT1 (UniProt Q99523): the log2 fold change was 0.045.

Regarding SLC7A6 (UniProt Q92536), the log2 fold change was 0.049.

Turning to SYF2 (UniProt O95926), the log2 fold change was -0.002.

With STK25 (UniProt O00506), the log2 fold change is -0.013.

Take SYMPK (UniProt Q92797): the log2 fold change was 0.015.

In the case of SP1 (UniProt P08047), the log2 fold change was -0.023.

As to SSB (UniProt P05455), the log2 fold change is -0.111.

STARD3NL (UniProt O95772): the log2 fold change is -0.006.

As to SPG21 (UniProt Q9NZD8), the log2 fold change was -0.042.

Consider SRP68 (UniProt Q9UHB9), for which the log2 fold change was 0.012.

Turning to TJP2 isoform 7 (UniProt Q9UDY2), the log2 fold change was 0.002.

Consider SPPL2B (UniProt Q8TCT7), for which the log2 fold change was -0.008.

SRSF7 (UniProt Q16629): the log2 fold change is -0.128.

For SNW1 (UniProt Q13573), the log2 fold change was -0.006.

As for TBC1D23 (UniProt Q9NUY8), the log2 fold change is -0.011.

Take SLC30A7 (UniProt Q8NEW0): the log2 fold change is 0.107.
